According to the supplement of paper PMC10849652:
The full data set covers some 7,900 targets. This sample favours those with a hit. About 0.6% of all pairs of compound and target were hits.

What was measured:
Test in all cases: log2 fold change, soluble protein after heating vs DMSO (PISA); higher = thermal stabilisation; K562 cells, 10 uM, 30 min; active = over 0.2 and 3.5 SD of the protein, either way, in both replicates (recomputed)
[1] = compound: CS(=O)(=O)c1ccc(-c2cnc(N)c(C(=O)Nc3ccccc3)n2)cc1
Method in brief: (§1)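 K562 cells at 2×10^6 cells/mL were treated with 10 μM compound for 30 min. Aliquots were heated for 3 min across 48°C-58°C, pooled, and extracted in PBS with 0.5% NP-40 at 4°C; soluble protein was the supernatant after 21,000xg for 90 min. Soluble protein was quantified by TMTpro 16plex LC-MS/MS with channel sums equalised, and reported as log2 fold change in thermal stability against DMSO controls, with values from duplicates.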

crizotinib = compound: C[C@@H](Oc1cc(-c2cnn(C3CCNCC3)c2)cnc1N)c1c(Cl)ccc(F)c1Cl [crizotinib]
Method in brief: as §1

[2] = compound: C[C@@H]1COCCN1C2=NC(=NC(=C2)C3(CC3)S(=O)(=O)C)C4=C5C=CNC5=CC=C4
Method in brief: as §1

[3] = compound: C[C@H](C1=CC=C(C=C1)C(=O)NC2=C3C=CNC3=NC=C2)N
Method in brief: as §1

duvelisib = compound: C[C@H](Nc1ncnc2nc[nH]c12)c1cc2cccc(Cl)c2c(=O)n1-c1ccccc1 [duvelisib]
Method in brief: as §1

gandotinib = compound: Cc1cc(Nc2cc(CN3CCOCC3)c3nc(C)c(Cc4ccc(Cl)cc4F)n3n2)n[nH]1 [gandotinib]
Method in brief: as §1

tozasertib = compound: Cc1cc(Nc2cc(N3CCN(C)CC3)nc(Sc3ccc(NC(=O)C4CC4)cc3)n2)n[nH]1 [tozasertib]
Method in brief: as §1

[4] = compound: Cc1cc(SCc2sc(-c3ccc(C(F)(F)F)cc3)nc2C)ccc1OCC(=O)O
Method in brief: as §1

doramapimod = compound: Cc1ccc(-n2nc(C(C)(C)C)cc2NC(=O)Nc2ccc(OCCN3CCOCC3)c3ccccc23)cc1 [doramapimod]
Method in brief: as §1

ispinesib = compound: Cc1ccc(C(=O)N(CCCN)[C@@H](c2nc3cc(Cl)ccc3c(=O)n2Cc2ccccc2)C(C)C)cc1 [ispinesib]
Method in brief: as §1

bafetinib = compound: Cc1ccc(NC(=O)c2ccc(CN3CC[C@H](N(C)C)C3)c(C(F)(F)F)c2)cc1Nc1nccc(-c2cncnc2)n1 [bafetinib]
Method in brief: as §1

[5] = compound: Cc1cccc(CC(=O)N2CCc3c2ccc(-c2cn(C)c4ncnc(N)c24)c3F)n1
Method in brief: as §1

nilotinib = compound: Cc1cn(-c2cc(NC(=O)c3ccc(C)c(Nc4nccc(-c5cccnc5)n4)c3)cc(C(F)(F)F)c2)cn1 [nilotinib]
Method in brief: as §1

[6] = compound: Cc1nc(Nc2n[nH]c3c2CN(C(=O)N[C@H](CN(C)C)c2ccccc2)C3(C)C)c2sccc2n1
Method in brief: as §1

dasatinib = compound: Cc1nc(Nc2ncc(C(=O)Nc3c(C)cccc3Cl)s2)cc(N2CCN(CCO)CC2)n1 [dasatinib]
Method in brief: as §1

[7] = compound: Cc1ncc(-c2ccnc(Nc3ccc(S(C)(=O)=O)cc3)n2)n1C(C)C
Method in brief: as §1

[8] = compound: Cn1cc(-c2ccc3c(c2)CCN3C(=O)Cc2cccc(C(F)(F)F)c2)c2c(N)ncnc21
Method in brief: as §1

[9] = compound: Cn1cc(-c2ccc3nnc(C(F)(F)c4ccc5ncccc5c4)n3n2)cn1
Method in brief: as §1

tipifarnib = compound: Cn1cncc1[C@@](N)(c1ccc(Cl)cc1)c1ccc2c(c1)c(-c1cccc(Cl)c1)cc(=O)n2C [tipifarnib]
Method in brief: as §1

mubritinib = compound: FC(F)(F)c1ccc(/C=C/c2nc(COc3ccc(CCCCn4ccnn4)cc3)co2)cc1 [mubritinib]
Method in brief: as §1

Measured: log2 fold change

NR2C2AP isoform 2 (UniProt Q86WQ0)
UniProt Q86WQ0, sequence (Q86WQ0 whole entry, looked up): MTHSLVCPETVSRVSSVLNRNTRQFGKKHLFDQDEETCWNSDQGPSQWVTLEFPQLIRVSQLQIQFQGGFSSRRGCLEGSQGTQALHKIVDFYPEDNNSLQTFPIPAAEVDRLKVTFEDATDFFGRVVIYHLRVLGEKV
active: ispinesib 0.285
inactive: [1] 0.085 | crizotinib 0.011 | [2] 0.138 | [3] 0.025 | duvelisib 0.044 | gandotinib -0.035 | tozasertib 0.08 | [4] 0.01 | doramapimod -0.17 | bafetinib 0.037 | [5] 0.03 | nilotinib -0.072 | [6] 0.003 | dasatinib -0.095 | [7] -0.008 | [8] 0.028 | [9] -0.016 | tipifarnib 0.007 | mubritinib 0.072

NSUN2 (UniProt Q08J23)
inactive: [1] -0.107 | crizotinib -0.034 | [2] 0.031 | [3] 0.008 | duvelisib -0.077 | gandotinib -0.151 | tozasertib 0.065 | [4] 0.053 | doramapimod 0.067 | ispinesib -0.098 | bafetinib -0.059 | [5] 0.056 | nilotinib -0.038 | [6] -0.271 | dasatinib -0.146 | [7] -0.222 | [8] -0.034 | [9] -0.053 | tipifarnib -0.033 | mubritinib -0.045

NELFB isoform 2 (UniProt Q8WX92)
UniProt Q8WX92, sequence (Q8WX92 whole entry, looked up): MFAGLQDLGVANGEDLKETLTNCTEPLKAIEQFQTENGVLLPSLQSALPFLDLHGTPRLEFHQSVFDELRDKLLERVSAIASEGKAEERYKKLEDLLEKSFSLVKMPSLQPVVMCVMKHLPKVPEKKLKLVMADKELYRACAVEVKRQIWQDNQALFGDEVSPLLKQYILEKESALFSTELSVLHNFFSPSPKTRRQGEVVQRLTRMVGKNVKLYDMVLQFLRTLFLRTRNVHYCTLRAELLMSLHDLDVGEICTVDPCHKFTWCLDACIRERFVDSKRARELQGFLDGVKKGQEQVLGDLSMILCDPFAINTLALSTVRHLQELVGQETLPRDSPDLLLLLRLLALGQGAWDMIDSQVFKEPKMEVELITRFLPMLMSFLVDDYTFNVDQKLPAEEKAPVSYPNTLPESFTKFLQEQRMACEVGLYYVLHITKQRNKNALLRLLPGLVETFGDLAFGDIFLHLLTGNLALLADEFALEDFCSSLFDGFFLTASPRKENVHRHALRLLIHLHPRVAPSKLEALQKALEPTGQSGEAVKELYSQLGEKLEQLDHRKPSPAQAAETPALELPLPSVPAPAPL
inactive: [1] 0.059 | crizotinib 0.019 | [2] 0.087 | [3] -0.08 | duvelisib 0.088 | gandotinib -0.093 | tozasertib 0.033 | [4] 0.086 | doramapimod -0.087 | ispinesib 0.042 | bafetinib -0.088 | [5] 0.046 | nilotinib -0.135 | [6] -0.123 | dasatinib -0.189 | [7] 0.05 | [8] 0.032 | [9] 0.014 | tipifarnib -0.081 | mubritinib 0.03

NUMB (UniProt P49757)
UniProt P49757, sequence (P49757 whole entry, looked up): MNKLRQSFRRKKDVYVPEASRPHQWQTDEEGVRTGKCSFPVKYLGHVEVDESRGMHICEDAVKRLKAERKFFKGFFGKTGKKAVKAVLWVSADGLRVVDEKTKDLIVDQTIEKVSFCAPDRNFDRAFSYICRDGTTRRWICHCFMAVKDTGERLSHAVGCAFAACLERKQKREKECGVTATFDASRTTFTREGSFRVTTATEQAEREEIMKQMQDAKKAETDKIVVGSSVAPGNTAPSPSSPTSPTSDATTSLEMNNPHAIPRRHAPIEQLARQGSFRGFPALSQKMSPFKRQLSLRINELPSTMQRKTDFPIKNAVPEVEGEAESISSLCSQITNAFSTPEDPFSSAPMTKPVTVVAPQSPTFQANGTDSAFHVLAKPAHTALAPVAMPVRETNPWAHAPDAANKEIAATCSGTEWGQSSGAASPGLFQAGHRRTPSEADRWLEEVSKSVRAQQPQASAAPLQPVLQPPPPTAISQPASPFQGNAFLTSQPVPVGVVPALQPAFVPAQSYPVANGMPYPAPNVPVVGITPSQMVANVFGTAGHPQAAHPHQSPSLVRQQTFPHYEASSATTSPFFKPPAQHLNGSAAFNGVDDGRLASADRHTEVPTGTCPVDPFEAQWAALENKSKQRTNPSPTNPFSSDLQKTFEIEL
inactive: [1] 0.056 | crizotinib -0.189 | [2] 0.07 | [3] -0.068 | duvelisib -0.05 | gandotinib -0.06 | tozasertib -0.082 | [4] 0.006 | doramapimod -0.012 | ispinesib -0.073 | bafetinib -0.013 | [5] 0.022 | nilotinib -0.05 | [6] -0.078 | dasatinib 0.017 | [7] -0.12 | [8] 0.063 | [9] -0.008 | tipifarnib 0.059 | mubritinib -0.053

MITD1 (UniProt Q8WV92)
UniProt Q8WV92, sequence (Q8WV92 whole entry, looked up): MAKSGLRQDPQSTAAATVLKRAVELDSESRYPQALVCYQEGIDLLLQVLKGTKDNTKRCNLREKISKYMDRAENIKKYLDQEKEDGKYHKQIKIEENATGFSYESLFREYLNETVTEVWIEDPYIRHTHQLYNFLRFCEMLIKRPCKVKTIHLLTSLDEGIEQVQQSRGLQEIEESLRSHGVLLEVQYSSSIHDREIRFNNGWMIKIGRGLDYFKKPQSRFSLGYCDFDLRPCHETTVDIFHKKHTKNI
inactive: [1] -0.082 | crizotinib -0.271 | [2] -0.055 | [3] 0.133 | duvelisib 0.011 | gandotinib -0.068 | tozasertib -0.075 | [4] -0.147 | doramapimod 0.103 | ispinesib -0.072 | bafetinib -0.217 | [5] -0.006 | nilotinib -0.065 | [6] -0.035 | dasatinib 0.006 | [7] -0.101 | [8] 0.01 | [9] 0.009 | tipifarnib 0.098 | mubritinib -0.108

NCAPD2 (UniProt Q15021)
inactive: [1] 0.018 | crizotinib -0.024 | [2] 0.004 | [3] 0.093 | duvelisib 0.035 | gandotinib -0.077 | tozasertib 0.092 | [4] 0.109 | doramapimod -0.049 | ispinesib -0.029 | bafetinib 0.03 | [5] 0.045 | nilotinib -0.078 | [6] -0.071 | dasatinib -0.159 | [7] 0.08 | [8] -0.035 | [9] 0.018 | tipifarnib -0.148 | mubritinib 0.033

NDUFB8 (UniProt O95169)
UniProt O95169, sequence (O95169 whole entry, looked up): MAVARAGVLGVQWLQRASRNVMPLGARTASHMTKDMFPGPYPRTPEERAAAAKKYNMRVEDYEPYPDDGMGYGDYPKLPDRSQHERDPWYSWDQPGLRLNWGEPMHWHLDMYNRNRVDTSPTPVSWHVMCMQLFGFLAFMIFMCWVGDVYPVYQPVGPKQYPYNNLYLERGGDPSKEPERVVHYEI
inactive: [1] 0.035 | crizotinib 0.09 | [2] -0.015 | [3] -0.001 | duvelisib 0.161 | gandotinib 0.045 | tozasertib 0.028 | [4] 0.078 | doramapimod -0.057 | ispinesib 0.123 | bafetinib -0.029 | [5] -0.002 | nilotinib 0.015 | [6] 0.027 | dasatinib 0.056 | [7] -0.04 | [8] -0.08 | [9] 0.154 | tipifarnib 0.071 | mubritinib 0.027

OSTM1 (UniProt Q86WC4)
UniProt Q86WC4, sequence (Q86WC4 whole entry, looked up): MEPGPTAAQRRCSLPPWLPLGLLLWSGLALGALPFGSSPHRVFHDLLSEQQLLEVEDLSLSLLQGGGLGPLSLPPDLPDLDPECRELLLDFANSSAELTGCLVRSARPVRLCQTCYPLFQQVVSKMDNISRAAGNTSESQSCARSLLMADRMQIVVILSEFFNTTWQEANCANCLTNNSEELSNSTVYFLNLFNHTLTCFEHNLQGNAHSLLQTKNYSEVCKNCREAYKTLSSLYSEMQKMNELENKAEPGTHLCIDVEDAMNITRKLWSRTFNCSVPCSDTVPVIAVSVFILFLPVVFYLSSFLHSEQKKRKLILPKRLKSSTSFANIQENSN
inactive: [1] -0.014 | crizotinib -0.244 | [2] 0.028 | [3] -0.021 | duvelisib -0.017 | gandotinib -0.225 | tozasertib -0.003 | [4] -0.033 | doramapimod 0.041 | bafetinib -0.208 | [5] 0.091 | nilotinib 0.044 | [6] 0.017 | dasatinib -0.086 | [7] -0.068 | [8] 0.076 | [9] 0.029 | tipifarnib 0.008 | mubritinib -0.048
active: ispinesib -0.308

MRPS12 (UniProt O15235)
inactive: [1] 0.046 | crizotinib -0.075 | [2] 0.015 | [3] 0.311 | duvelisib -0.058 | gandotinib 0.063 | tozasertib 0.011 | [4] 0.022 | doramapimod 0.003 | bafetinib 0.269 | [5] 0.146 | nilotinib -0.161 | [6] 0.073 | dasatinib 0.062 | [7] -0.024 | [8] -0.045 | [9] 0.111 | tipifarnib -0.082 | mubritinib 0.143
active: ispinesib -0.65

MSTO1 (UniProt Q9BUK6)
UniProt Q9BUK6, sequence (Q9BUK6 whole entry, looked up): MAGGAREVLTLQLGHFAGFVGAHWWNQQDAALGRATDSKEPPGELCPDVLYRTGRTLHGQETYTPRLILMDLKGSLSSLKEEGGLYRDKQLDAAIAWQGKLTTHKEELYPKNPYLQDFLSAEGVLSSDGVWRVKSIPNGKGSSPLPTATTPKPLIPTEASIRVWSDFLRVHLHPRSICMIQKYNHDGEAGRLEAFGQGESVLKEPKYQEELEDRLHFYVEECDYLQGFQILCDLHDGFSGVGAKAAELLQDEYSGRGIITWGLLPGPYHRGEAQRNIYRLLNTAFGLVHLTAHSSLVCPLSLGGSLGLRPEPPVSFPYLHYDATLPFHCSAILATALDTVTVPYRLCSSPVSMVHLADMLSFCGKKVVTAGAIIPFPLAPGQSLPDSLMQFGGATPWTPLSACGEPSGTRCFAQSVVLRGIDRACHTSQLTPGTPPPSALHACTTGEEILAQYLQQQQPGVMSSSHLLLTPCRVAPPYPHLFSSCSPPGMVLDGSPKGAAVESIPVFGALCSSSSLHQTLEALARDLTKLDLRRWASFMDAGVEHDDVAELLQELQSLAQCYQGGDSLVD
inactive: [1] -0.014 | crizotinib -0.081 | [2] 0.09 | [3] 0.025 | duvelisib 0.009 | gandotinib -0.003 | tozasertib 0.02 | [4] 0.009 | doramapimod 0.027 | ispinesib -0.053 | bafetinib -0.03 | [5] 0.028 | nilotinib -0.057 | [6] 0.033 | dasatinib -0.174 | [7] -0.005 | [8] 0.064 | [9] 0.037 | tipifarnib -0.096 | mubritinib 0.011

NISCH (UniProt Q9Y2I1)
inactive: [1] -0.026 | crizotinib -0.284 | [2] 0.035 | [3] 0.047 | duvelisib -0.363 | gandotinib -0.4 | tozasertib 0.006 | [4] 0.126 | doramapimod 0.054 | bafetinib -0.053 | [5] 0.053 | nilotinib -0.138 | [6] -0.158 | dasatinib -0.233 | [7] -0.324 | [8] -0.002 | [9] -0.02 | tipifarnib -0.03 | mubritinib -0.009
active: ispinesib -0.408

NFE2 (UniProt Q16621)
UniProt Q16621, sequence (Q16621 whole entry, looked up): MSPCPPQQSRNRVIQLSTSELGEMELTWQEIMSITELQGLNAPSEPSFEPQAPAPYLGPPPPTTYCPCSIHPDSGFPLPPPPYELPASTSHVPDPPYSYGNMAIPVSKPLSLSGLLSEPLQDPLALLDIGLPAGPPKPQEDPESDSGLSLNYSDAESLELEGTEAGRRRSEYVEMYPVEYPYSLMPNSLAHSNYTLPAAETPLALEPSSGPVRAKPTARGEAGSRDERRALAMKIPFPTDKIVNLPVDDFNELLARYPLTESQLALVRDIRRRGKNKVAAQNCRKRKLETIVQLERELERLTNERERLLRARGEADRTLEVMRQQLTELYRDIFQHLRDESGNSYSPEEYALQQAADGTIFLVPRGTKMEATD
inactive: [1] -0.006 | crizotinib -0.052 | [2] -0.001 | [3] -0.031 | duvelisib 0.008 | gandotinib -0.091 | tozasertib 0.077 | [4] -0.015 | doramapimod 0.049 | ispinesib 0.033 | bafetinib -0.048 | [5] -0.13 | nilotinib -0.063 | [6] -0.068 | dasatinib -0.016 | [7] -0.071 | [8] -0.051 | [9] -0.08 | tipifarnib -0.066 | mubritinib 0.026

NECTIN2 (UniProt Q92692)
UniProt Q92692, sequence (Q92692 whole entry, looked up): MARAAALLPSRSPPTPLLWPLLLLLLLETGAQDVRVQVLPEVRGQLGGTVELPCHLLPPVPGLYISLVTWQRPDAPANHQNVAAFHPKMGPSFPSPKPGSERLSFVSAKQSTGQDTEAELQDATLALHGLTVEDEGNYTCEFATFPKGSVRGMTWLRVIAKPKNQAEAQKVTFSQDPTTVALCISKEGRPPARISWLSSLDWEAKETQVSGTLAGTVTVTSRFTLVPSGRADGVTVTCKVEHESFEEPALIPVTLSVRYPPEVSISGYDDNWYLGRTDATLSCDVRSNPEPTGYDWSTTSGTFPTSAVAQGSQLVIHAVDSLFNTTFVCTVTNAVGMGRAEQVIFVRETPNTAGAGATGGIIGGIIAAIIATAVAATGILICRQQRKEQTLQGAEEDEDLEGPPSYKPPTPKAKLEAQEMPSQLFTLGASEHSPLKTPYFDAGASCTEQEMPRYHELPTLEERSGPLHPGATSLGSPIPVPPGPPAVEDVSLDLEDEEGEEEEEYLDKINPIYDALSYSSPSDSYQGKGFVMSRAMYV
inactive: [1] 0.004 | crizotinib 0.121 | [2] 0.082 | [3] -0.148 | duvelisib 0.062 | gandotinib -0.036 | tozasertib -0.048 | [4] -0.038 | doramapimod 0.015 | ispinesib 0.113 | bafetinib 0.03 | [5] -0.023 | nilotinib -0.023 | [6] 0.022 | dasatinib -0.017 | [7] 0.055 | [8] 0.096 | [9] 0.009 | tipifarnib 0.008 | mubritinib 0.023

MRPS2 (UniProt Q9Y399)
active: ispinesib -0.352
inactive: [1] -0.043 | crizotinib 0.078 | [2] 0.032 | [3] 0.048 | duvelisib -0.003 | gandotinib -0.117 | tozasertib 0.027 | [4] 0.022 | doramapimod -0.049 | bafetinib 0.191 | [5] 0.175 | nilotinib -0.119 | [6] 0.019 | dasatinib -0.026 | [7] -0.062 | [8] 0.043 | [9] 0.035 | tipifarnib -0.074 | mubritinib 0.14

OTUD4 (UniProt Q01804)
UniProt Q01804, sequence (Q01804 whole entry, looked up): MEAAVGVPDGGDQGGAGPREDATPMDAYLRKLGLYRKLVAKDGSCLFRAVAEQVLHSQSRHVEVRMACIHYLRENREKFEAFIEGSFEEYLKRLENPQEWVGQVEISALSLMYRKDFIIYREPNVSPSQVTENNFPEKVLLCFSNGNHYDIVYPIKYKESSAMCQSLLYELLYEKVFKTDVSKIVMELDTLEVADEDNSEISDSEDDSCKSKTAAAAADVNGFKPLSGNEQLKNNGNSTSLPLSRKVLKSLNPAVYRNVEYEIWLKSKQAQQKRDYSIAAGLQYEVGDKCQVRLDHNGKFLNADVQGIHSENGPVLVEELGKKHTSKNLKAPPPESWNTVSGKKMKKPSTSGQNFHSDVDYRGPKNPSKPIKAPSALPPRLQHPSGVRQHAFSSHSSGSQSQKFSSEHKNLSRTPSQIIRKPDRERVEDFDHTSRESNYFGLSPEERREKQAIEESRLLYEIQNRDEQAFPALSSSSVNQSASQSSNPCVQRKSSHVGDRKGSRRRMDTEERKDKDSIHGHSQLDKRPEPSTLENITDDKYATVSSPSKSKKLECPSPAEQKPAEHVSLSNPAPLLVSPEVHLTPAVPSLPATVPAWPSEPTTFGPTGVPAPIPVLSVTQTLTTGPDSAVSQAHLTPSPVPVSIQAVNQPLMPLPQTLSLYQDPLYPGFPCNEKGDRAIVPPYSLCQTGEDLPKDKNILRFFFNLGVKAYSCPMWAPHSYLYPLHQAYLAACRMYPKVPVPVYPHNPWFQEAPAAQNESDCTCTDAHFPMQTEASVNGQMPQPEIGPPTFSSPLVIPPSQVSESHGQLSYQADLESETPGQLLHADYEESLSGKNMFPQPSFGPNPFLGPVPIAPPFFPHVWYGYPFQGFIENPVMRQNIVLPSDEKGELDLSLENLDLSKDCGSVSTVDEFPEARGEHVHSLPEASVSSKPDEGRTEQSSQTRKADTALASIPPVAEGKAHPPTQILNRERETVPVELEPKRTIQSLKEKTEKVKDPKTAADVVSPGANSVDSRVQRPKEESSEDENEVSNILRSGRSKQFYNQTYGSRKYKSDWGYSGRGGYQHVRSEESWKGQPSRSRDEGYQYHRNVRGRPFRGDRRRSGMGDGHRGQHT
inactive: [1] 0.018 | crizotinib -0.001 | [2] -0.094 | [3] 0.106 | duvelisib -0.073 | gandotinib 0.059 | tozasertib 0.034 | [4] -0.001 | doramapimod 0.052 | ispinesib -0.034 | bafetinib 0.069 | [5] -0.016 | nilotinib 0.037 | [6] -0.039 | dasatinib 0.046 | [7] -0.077 | [8] -0.082 | [9] -0.09 | tipifarnib 0.064 | mubritinib -0.024

NUP85 (UniProt Q9BW27)
inactive: [1] 0.022 | crizotinib -0.007 | [2] 0.049 | [3] -0.088 | duvelisib 0.033 | gandotinib -0.107 | tozasertib 0.048 | [4] 0.026 | doramapimod -0.021 | ispinesib 0.015 | bafetinib -0.088 | [5] 0.02 | nilotinib -0.027 | [6] -0.115 | dasatinib -0.068 | [7] -0.013 | [8] -0.009 | [9] -0.002 | tipifarnib -0.031 | mubritinib 0.026
